Assay results reported in PubChem BioAssay.
For part of these data: Potency and affinity values are given separately. Active and inactive are the calls of the source.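 The calls were made as follows, unless noted: active = compound raising the membrane signal above positive-control mean plus 3 SD in both repeats, and a primary screen hit; inactive = the rest.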

Key:
[1] = system: TRPC4 beta (transient receptor potential cation channel C4), mouse; assay: activators of mouse TRPC4 channel, confirmation, cell-based, Fluo4 calcium, HEK293 TRPC4beta/mu-opioid, duplicates, 10 µM (AID 2426;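 active = fluorescence ratio normalized to control raised more than 50% in primary screen plus both repeat runs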;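 as to activation: percent rise of integrated ratio over buffer wells lacking compound which define 0%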); details: Fluo4 calcium fluorescence, at 10 µM; hits give high values
[2] = system: transient receptor potential cation channel C4 beta (TRPC4), mouse; assay: activators of mouse TRPC4 channel, confirmation, cell-based, second round, Fluo4, HEK293 TRPC4beta/mu-opioid, 1 µM (AID 2461;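 active = primary screen active and over 50% activation in each of two duplicate runs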); details: Fluo4 calcium fluorescence, at 1 µM; hits give high values
[3] = system: TRPC4 (transient receptor potential cation channel C4 beta), mouse; assay: positive allosteric modulators of mouse TRPC4, confirmation, cell-based, second round, Fluo-4, HEK293 TRPC4beta/mu-opioid, 1 µM (AID 2554;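 active = primary screen hit whose fluorescence ratio, in both repeats, exceeds the weak agonist control mean by 3 SD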); details: DAMGO EC20, Fluo-4 calcium flux, at 1 µM; hits give high values
[4] = system: TRPC4 beta (transient receptor potential cation channel C4), mouse; assay: positive allosteric modulators of mouse TRPC4, confirmation, cell-based, Fluo-4, HEK293 TRPC4beta/mu-opioid (AID 2555;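 active = primary screen hit whose calcium fluorescence ratio, in both repeats, exceeds the weak agonist control mean by 3 SD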); details: DAMGO EC20, Fluo-4 calcium flux, at 10 µM; hits give high values
[5] = target: Short transient receptor potential channel 4 (Mus musculus) (UniProt Q9QUQ5); assay: inhibitors of mouse TRPC4 channel, confirmation, cell-based, Fluo4, HEK293 TRPC4beta/mu-opioid (AID 2636;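 active = calcium signal cut by more than 3 SD below the full-agonist control yet still positive, in both repeats and the earlier primary screen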); details: DAMGO, Fluo4 calcium flux, at 10 µM; hits give high values
Sequence of Short transient receptor potential channel 4 (Mus musculus) (Q9QUQ5 whole entry, looked up): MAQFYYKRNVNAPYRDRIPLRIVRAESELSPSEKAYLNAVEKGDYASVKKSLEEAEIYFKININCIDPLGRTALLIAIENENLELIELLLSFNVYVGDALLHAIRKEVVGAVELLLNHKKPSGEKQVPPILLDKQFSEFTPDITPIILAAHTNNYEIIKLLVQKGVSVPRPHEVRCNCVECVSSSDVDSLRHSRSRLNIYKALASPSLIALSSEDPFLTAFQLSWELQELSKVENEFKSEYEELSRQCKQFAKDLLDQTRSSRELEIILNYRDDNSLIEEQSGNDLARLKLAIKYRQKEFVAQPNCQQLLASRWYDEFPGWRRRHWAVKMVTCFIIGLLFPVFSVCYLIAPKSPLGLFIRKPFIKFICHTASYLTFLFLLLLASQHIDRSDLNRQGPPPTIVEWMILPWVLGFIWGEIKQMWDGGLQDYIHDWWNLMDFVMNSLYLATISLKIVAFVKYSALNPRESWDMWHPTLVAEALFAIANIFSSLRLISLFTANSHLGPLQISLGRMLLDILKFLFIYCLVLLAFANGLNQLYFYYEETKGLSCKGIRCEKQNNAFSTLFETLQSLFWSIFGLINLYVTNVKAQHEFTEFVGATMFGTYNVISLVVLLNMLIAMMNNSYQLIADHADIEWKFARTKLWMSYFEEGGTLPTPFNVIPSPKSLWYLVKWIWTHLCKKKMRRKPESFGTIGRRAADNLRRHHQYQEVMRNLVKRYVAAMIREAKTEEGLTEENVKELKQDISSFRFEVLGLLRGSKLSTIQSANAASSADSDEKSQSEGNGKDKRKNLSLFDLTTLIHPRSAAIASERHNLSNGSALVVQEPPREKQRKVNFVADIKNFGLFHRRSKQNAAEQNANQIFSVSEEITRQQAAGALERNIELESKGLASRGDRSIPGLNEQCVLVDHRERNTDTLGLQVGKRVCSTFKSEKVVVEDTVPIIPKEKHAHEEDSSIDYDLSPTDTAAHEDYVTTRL

[6] = target: Short transient receptor potential channel 4 (Mus musculus) (UniProt Q9QUQ5); assay: inhibitors of mouse TRPC4 channel, confirmation, cell-based, second round, Fluo4, HEK293 TRPC4beta/mu-opioid, 1 µM (AID 2637;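 active = calcium signal ratio cut to more than 3 SD under the fully stimulated control mean yet still positive, in both repeats and the primary screen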); details: Fluo4 calcium flux, DAMGO, at 1 µM; hits give high values
[7] = target: Short transient receptor potential channel 4 (Mus musculus) (UniProt Q9QUQ5); assay: mouse TRPC4 channel activators, dose response, cell-based, HEK293 TRPC4/mu-opioid, Fluo-4 calcium (AID 434937;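 active = primary screen activator hit with a dose response curve and TRPC4 channel activation at any tested dose; inactive = no activation, no dose response, or not a primary hit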)
[8] = target: Short transient receptor potential channel 4 (Mus musculus) (UniProt Q9QUQ5); assay: TRPC4 positive allosteric modulators, dose response, cell-based, HEK293 TRPC4/mu-opioid, Fluo-4 calcium, EC20 DAMGO (AID 434941;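 active = earlier screen potentiator hit that boosts the TRPC4 ion channel at some dose, with a dose response; inactive = no potentiation, no dose response, or not a prior hit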;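 also: calcium entry triggered by an EC20 dose of DAMGO at the co-expressed mu-opioid receptor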)
[9] = target: Short transient receptor potential channel 4 (Mus musculus) (UniProt Q9QUQ5); assay: mouse TRPC4 channel inhibitors, dose response, cell-based, HEK293 TRPC4/mu-opioid, Fluo-4 calcium (AID 434942;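 active = primary screen inhibitor hit that blocks the TRPC4 channel at some tested dose, yielding a dose curve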)
[10] = target: Short transient receptor potential channel 6 (Mus musculus) (UniProt Q61143); assay: inhibition of mouse TRPC6 channel, confirmation, selectivity assay for TRPC4 inhibitor project, cell-based, HEK293, membrane potential dye, duplicate (AID 434948;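 active = active in primary screen and both duplicates, each dropping signal beyond three positive-control SD with fluorescence still positive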); details: HEK293 TRPC6, membrane potential dye fluorescence, at 10 µM, stimulated with maximal-effect acetylcholine; hits give high values
Sequence of Short transient receptor potential channel 6 (Mus musculus) (Q61143 whole entry, looked up): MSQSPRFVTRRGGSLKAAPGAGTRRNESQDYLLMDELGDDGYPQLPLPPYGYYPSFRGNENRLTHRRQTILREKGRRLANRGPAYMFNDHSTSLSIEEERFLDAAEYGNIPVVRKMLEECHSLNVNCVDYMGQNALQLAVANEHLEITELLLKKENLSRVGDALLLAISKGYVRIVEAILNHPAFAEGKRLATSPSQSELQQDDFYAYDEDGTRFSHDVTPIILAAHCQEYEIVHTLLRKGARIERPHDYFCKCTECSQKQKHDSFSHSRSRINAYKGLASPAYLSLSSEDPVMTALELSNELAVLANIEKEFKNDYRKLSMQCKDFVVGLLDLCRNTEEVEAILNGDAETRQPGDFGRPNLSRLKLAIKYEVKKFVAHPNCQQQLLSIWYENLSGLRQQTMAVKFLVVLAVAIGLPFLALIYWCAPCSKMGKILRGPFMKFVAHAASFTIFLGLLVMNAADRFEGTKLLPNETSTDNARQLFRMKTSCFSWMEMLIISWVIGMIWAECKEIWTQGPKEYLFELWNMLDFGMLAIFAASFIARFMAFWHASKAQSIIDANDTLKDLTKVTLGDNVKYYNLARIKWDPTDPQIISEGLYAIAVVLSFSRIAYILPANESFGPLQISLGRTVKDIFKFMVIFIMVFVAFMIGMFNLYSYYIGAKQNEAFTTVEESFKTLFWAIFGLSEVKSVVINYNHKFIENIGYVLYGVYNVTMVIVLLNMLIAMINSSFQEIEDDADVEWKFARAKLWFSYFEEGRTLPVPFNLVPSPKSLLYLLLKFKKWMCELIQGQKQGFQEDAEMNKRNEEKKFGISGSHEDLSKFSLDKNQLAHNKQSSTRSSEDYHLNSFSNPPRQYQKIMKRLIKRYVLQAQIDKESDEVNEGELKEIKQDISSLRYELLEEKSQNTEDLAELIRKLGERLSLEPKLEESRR

[11] = target: Short transient receptor potential channel 6 (Mus musculus) (UniProt Q61143); assay: activation of mouse TRPC6 channel, confirmation, selectivity assay for TRPC4 activator project, cell-based, HEK293, membrane potential dye, duplicate (AID 434950;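 active = membrane potential signal rise above negative control mean plus 3 SD in both duplicates, also active in the earlier TRPC4 screen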); details: HEK293 TRPC6, membrane potential fluorescence, at 10 µM; hits give high values
[12] = target: Short transient receptor potential channel 6 (Mus musculus) (UniProt Q61143); assay: TRPC6 potentiation by TRPC4 potentiator hits, confirmation, selectivity assay for TRPC4 potentiator project, HEK293 cells, membrane potential dye, duplicate (AID 434952); details: HEK293 TRPC6, membrane potential dye fluorescence, at 10 µM, maximal acetylcholine added after compound; hits give high values
[13] = target: Short transient receptor potential channel 4 (Mus musculus) (UniProt Q9QUQ5); assay: calcium flux activators in TRPC4/5HT1a cells, counter-screen for TRPC4 activator project, cell-based, second counter screen, HEK293 TRPC4/5HT1a, Fluo-4 (AID 434977;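 active = calcium signal rise above buffer-control mean plus 5 SD in both duplicates, and also a hit in the primary screen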;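 as to activation: plate controls were assay buffer for no effect and maximal serotonin response for full effect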); details: Fluo-4 calcium flux, at 10 µM; hits give high values
[14] = calcium flux inhibitors in TRPC4/5HT1a cells, confirmation, counter-screen for TRPC4 inhibitor project, cell-based, second counter screen, HEK293 TRPC4/5HT1a, Fluo-4 (AID 434978;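 active = primary screen active whose calcium signal fell more than 3 SD beyond the full-serotonin control mean in both duplicate plates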;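 also: serotonin given first at submaximal then at maximal dose after compound preincubation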); details: Fluo-4 calcium flux, at 10 µM, serotonin added to trigger calcium flux; hits give high values
[15] = system: TRPC4 (mouse), co-expressed with 5HT1a in HEK293; assay: calcium flux potentiators in TRPC4/5HT1a cells, confirmation, counter-screen for TRPC4 potentiator project, cell-based, second counter screen, HEK293 TRPC4/5HT1a, Fluo-4 (AID 434979;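 active = signal rise over 3 SD above mean of control wells given weak agonist, in both repeats and first screen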); details: Fluo-4 calcium flux, at 10 µM, serotonin added at its EC20 dose; hits give high values
[16] = calcium flux activation in mu-opioid HEK293 cells, confirmation, counter-screen for TRPC4 activator project, cell-based, HEK293 mu-opioid receptor line (AID 449723;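 active = hit in primary screen, with calcium signal over 5 SD above buffer well mean in both duplicates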;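 also: counter screen cells carry the mu-opioid receptor alone and lack TRPC4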); details: Fluo-4 calcium fluorescence, at 10 µM; hits give high values
[17] = calcium flux enhancement in mu-opioid HEK293 cells, confirmation, counter-screen for TRPC4 allosteric potentiator project, cell-based, HEK293 mu-opioid receptor line (AID 449724;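 active = calcium signal rise more than 3 SD above the low-dose agonist control mean, in both duplicate plates and the primary screen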); details: Fluo-4 calcium flux, at 10 µM, compound added before EC20 DAMGO stimulus; hits give high values

COc1cc(OC)c2c(-c3ccccc3)cc(=O)oc2c1C(CCN1CCCCC1)c1ccc(N(C)C)cc1 (stereo not given)
active: activation [1] 82% | activation [13] 38.3%
inactive: outcome [2] | outcome [3] | outcome [4] | outcome [5] | outcome [6] | outcome [7] | outcome [8] | outcome [9] | outcome [10] | outcome [11] | outcome [12] | outcome [14] | outcome [15] | outcome [16] | outcome [17]

CSc1ccc2nnc(-c3cccc(F)c3)n2n1
inactive: outcome [1] | outcome [2] | outcome [3] | outcome [5] | outcome [6] | outcome [7] | outcome [8] | outcome [9] | outcome [10] | outcome [11] | outcome [12] | outcome [13] | outcome [14] | outcome [16] | outcome [17]
active: potentiation [4] 43% | potentiation [15] 26.8%

CCCCCc1ccc(OCCCC[n+]2ccccc2)c(CCCCC)c1
inactive: outcome [1] | outcome [2] | outcome [3] | outcome [4] | outcome [5] | outcome [6] | outcome [7] | outcome [8] | outcome [9] | outcome [10] | outcome [11] | outcome [12] | outcome [13] | outcome [14] | outcome [15] | outcome [16] | outcome [17]

CCOc1cc2[nH]c(=S)n(C3CC3)c(=O)c2cc1OCC
inactive: outcome [1] | outcome [2] | outcome [3] | outcome [4] | outcome [5] | outcome [6] | outcome [7] | outcome [8] | outcome [9] | outcome [10] | outcome [11] | outcome [12] | outcome [13] | outcome [14] | outcome [15] | outcome [16] | outcome [17]

O=C(CSCc1cccc(Cl)c1)N1CCN(Cc2ccc3c(c2)OCO3)CC1
inactive: outcome [1] | outcome [2] | outcome [3] | outcome [4] | outcome [5] | outcome [6] | outcome [7] | outcome [8] | outcome [9] | outcome [10] | outcome [11] | outcome [12] | outcome [13] | outcome [14] | outcome [15] | outcome [16] | outcome [17]

CC(=O)OCC1O[C@@H](O[C@@H]2C[C@H]3C(C)(C)[C@H](OC(C)=O)CC[C@]3(C)[C@H]3CC[C@]45C[C@]4(CC[C@H]5[C@@H](C)C[C@@H](O)[C@H](O)C(C)(C)O)[C@@]32C)[C@H](O)[C@@H](O)[C@@H]1O (stereo not given in full)
active: activation [1] 173% | activation [16] 28.8%
inactive: outcome [2] | outcome [3] | outcome [4] | outcome [5] | outcome [6] | outcome [7] | outcome [8] | outcome [9] | outcome [10] | outcome [11] | outcome [12] | outcome [13] | outcome [14] | outcome [15] | outcome [17]

C#CC[N+]1(CC#Cc2cccc3ccccc23)CCOCC1
inactive: outcome [1] | outcome [2] | outcome [3] | outcome [5] | outcome [6] | outcome [7] | outcome [8] | outcome [9] | outcome [10] | outcome [11] | outcome [12] | outcome [13] | outcome [14] | outcome [16] | outcome [17]
active: potentiation [4] 22% | potentiation [15] 26.3%

OC(CNCC1CCCO1)Cn1c2ccc(Br)cc2c2cc(Br)ccc21 (stereo not given)
active: potentiation [15] 45.1%
inactive: outcome [1] | outcome [2] | outcome [3] | outcome [4] | outcome [5] | outcome [6] | outcome [7] | outcome [8] | outcome [9] | outcome [10] | outcome [11] | outcome [12] | outcome [13] | outcome [14] | outcome [16] | outcome [17]

CCOC(=O)CC(NC(=O)c1cc2cc(Br)ccc2oc1=O)c1cccc([N+](=O)[O-])c1 (stereo not given)
active: potentiation [15] 15.9%
inactive: outcome [1] | outcome [2] | outcome [3] | outcome [4] | outcome [5] | outcome [6] | outcome [7] | outcome [8] | outcome [9] | outcome [10] | outcome [11] | outcome [12] | outcome [13] | outcome [14] | outcome [16] | outcome [17]

COC(=O)[C@H](Cc1ccccc1)NC(=O)c1ccc2ccccc2n1
inactive: outcome [1] | outcome [2] | outcome [3] | outcome [5] | outcome [6] | outcome [7] | outcome [8] | outcome [9] | outcome [10] | outcome [11] | outcome [12] | outcome [13] | outcome [14] | outcome [16] | outcome [17]
active: potentiation [4] 81% | potentiation [15] 59.7%

CN1CCN(NC(=O)Nc2cc(Cl)cc(Cl)c2)CC1
active: potentiation [4] 29%
inactive: outcome [1] | outcome [2] | outcome [3] | outcome [5] | outcome [6] | outcome [7] | outcome [8] | outcome [9] | outcome [10] | outcome [11] | outcome [12] | outcome [13] | outcome [14] | outcome [15] | outcome [16] | outcome [17]

Cc1ccccc1OCCNc1cc(N2CCNCC2)ccc1[N+](=O)[O-]
inactive: outcome [1] | outcome [2] | outcome [3] | outcome [4] | outcome [5] | outcome [6] | outcome [7] | outcome [8] | outcome [9] | outcome [10] | outcome [11] | outcome [12] | outcome [13] | outcome [14] | outcome [15] | outcome [16] | outcome [17]

COc1ccccc1CC(=O)N1CCN(S(=O)(=O)c2ccccc2)CC1
inactive: outcome [1] | outcome [2] | outcome [3] | outcome [5] | outcome [6] | outcome [7] | outcome [8] | outcome [9] | outcome [10] | outcome [11] | outcome [12] | outcome [13] | outcome [14] | outcome [16] | outcome [17]
active: potentiation [4] 24% | potentiation [15] 44.4%

Cc1cc(C)c(C(=O)c2ccc(C(=O)N3CCCCC3)cc2)c(C)c1
inactive: outcome [1] | outcome [2] | outcome [3] | outcome [4] | outcome [5] | outcome [6] | outcome [7] | outcome [8] | outcome [9] | outcome [10] | outcome [11] | outcome [12] | outcome [13] | outcome [14] | outcome [15] | outcome [16] | outcome [17]

CC(C)CCn1c(Sc2nc3ccccc3o2)nc2c1c(=O)[nH]c(=O)n2C
inactive: outcome [1] | outcome [2] | outcome [3] | outcome [5] | outcome [6] | outcome [7] | outcome [8] | outcome [9] | outcome [10] | outcome [11] | outcome [12] | outcome [13] | outcome [14] | outcome [16] | outcome [17]
active: potentiation [4] 13% | potentiation [15] 45%
